# Screening results as filed in PubChem BioAssay.
# SW480 rereplic – inducers of DNA re-replication in SW480 colon cancer cells | SW480 DNA re-replication, Hoechst DNA content imaging, 48 h | Potency, µM (titrated, usually from 46.1 µM), inactives show at the highest dose re-replication activation, actives largely listed as activators | hit rate 1.8% among 340,000 | AID 624297; also: potency is read from the fitted curve at half-maximal effect; % of control where 0% means no effect; nearly all actives have a fitted effect of over 55% in size
#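 Treated cells incubate 48 hr (37 C, 5% CO2), are stained 40 min with Hoechst, and nuclear fluorescence is enumerated; a rise in nuclei with high DNA signal marks re-replication.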
# MCF10A rerep – DNA re-replication induction in MCF 10a cells; MCF 10A DNA re-replication, Hoechst nuclear intensity, 48 h; Potency, µM (series often up to 46.1 µM), for the others: at the top dose activity, positive = re-replication, most hits filed as activators; hit rate 2.9% among 350,000; AID 624296; also: potency is read from the fitted curve at half-maximal effect; % of control where 0% means no effect; nearly all actives have a fitted effect of over 50% in size
# VP16 counter – Gal4-VP16 reporter inhibition counter-screen | AID 2546 | hit rate 3.5% among 310,000 | Drosophila S2 Gal4-VP16 UAS-luciferase, luminescence, 20 h | Potency, µM (titrated, usually from 53.6 µM), without a hit: at the top dose activity, negative = inhibition, usual class: inhibitors;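 also: Gal4-VP16 expression switched on by copper sulfate through the metallothionein promoter; potency is read from the fitted curve at half-maximal effect; % is scaled to controls: 0 for no effect and ±100 for the full control effect; nearly all actives have a fitted effect of over 50% in size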
# RORgamma inh – inhibitors of mouse ROR gamma transcriptional activity | Potency, µM (top dose mostly 53.6 µM), without a hit: top-dose activity change, negative = inhibition, actives largely listed as inhibitors | Drosophila S2 Gal4-RORgamma UAS-luciferase reporter, 20 h | hit rate 5.4% among 310,000; also: potency is read from the fitted curve at half-maximal effect; % is scaled to controls: 0 for no effect and ±100 for the full control effect; nearly all actives have a fitted effect of over 60% in size
# Target sequence (P51450 whole entry, looked up, the tested form may be a part): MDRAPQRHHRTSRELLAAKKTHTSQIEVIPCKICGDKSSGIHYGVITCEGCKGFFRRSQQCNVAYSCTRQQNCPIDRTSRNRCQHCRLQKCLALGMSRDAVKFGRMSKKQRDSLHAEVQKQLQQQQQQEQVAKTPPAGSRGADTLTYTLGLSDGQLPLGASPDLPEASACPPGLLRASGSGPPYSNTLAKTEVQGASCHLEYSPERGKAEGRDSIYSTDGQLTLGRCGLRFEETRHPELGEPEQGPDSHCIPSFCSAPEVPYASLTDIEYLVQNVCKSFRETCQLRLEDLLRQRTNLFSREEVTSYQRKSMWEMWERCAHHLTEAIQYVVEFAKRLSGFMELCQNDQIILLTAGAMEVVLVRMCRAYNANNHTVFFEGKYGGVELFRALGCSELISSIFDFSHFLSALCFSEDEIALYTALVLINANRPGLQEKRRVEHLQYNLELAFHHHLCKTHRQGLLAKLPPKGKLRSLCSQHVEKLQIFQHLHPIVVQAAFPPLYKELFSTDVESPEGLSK
#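 Drosophila S2 cells stably expressing Gal4-DBD/mouse RORγ fusion under metallothionein promoter plus UAS-luciferase; compound 1 h, then 700 uM CuSO4 induction for 20 h at ambient temperature; inhibition read as reduced luminescence.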
# Chronic BCR inh – chronic active BCR signaling inhibition. hit rate 0.05% among 340,000. ABC-DLBCL IkBa-CBG/CBR reporter, luminescence ratio, 4 h. Potency, µM (doses to about 46.1 µM), without a hit: at the top dose activity change, negative = inhibition, usual class: inhibitors; active = well fitted inhibition curve with a large enough effect in the signal ratio, with a control signal flat, not every such curve was filed as active; inconclusive = small, poorly fitted or top-dose-only effect, or effect the other way, or a change in a side signal; the % refers to the signal ratio;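 also: potency is read from the fitted curve at half-maximal effect; plate controls were basal doxycycline-induced cells for no effect and cells given 10 µM MG132 for full effect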
#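 Cell line TMD8 (human ABC DLBCL), stably expressing tet-inducible CBG68-IkBa fusion and CBR; IMDM/0.5% FBS; cpd up to 46 uM; dox induction, 4 h, 37C/5% CO2; dual luminescence; green/red ratio; MG132 control.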
# Giardia kill – Giardia lamblia killing; Giardia lamblia trophozoite viability; activity change, % at 7.66 µM, hits read low; hit rate 0.15% among 340,000; in the data active = activity change below about -80%; inconclusive = between about -30% and that limit;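 also: parasites exposed to compound for two days anaerobically before the ATP read; % is scaled to controls: 0 for no effect and ±100 for the full control effect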
#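 Trophozoites 100 cells/well + cpd; 48 hrs, 37 deg C, anaerobic. ATPLite 1-Step added, 15-30 min RT, luminescence read (ATP-based viability).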
# Numbers without * were called inactive; ? = inconclusive; . = no result shown; [ ] = dose if it differs, or a comment. Sampled rows, rich in hits. Any-hit rate of the full collection: about 8.3%. Unless noted, calls follow the shape of the dose curve; as a rule, active = well fitted curve in the direction sought with a large enough effect; inconclusive = small, poorly fitted or top-dose-only effect, or another doubt; inactive = no such curve, though single readings can be large; an effect the other way counts as inactive or inconclusive.
SMILES,SW480 rereplic,MCF10A rerep,VP16 counter,RORgamma inh,Chronic BCR inh,Giardia kill
COc1ccc2nc(N/C(N)=N/C(=S)Nc3ccc(C)c(C)c3)nc(C)c2c1,.,.,?,0.794µM*,-6.1%,.
O=C(/C=C\Nc1ccc2c(c1)OCO2)c1ccccn1,0.0%,-6.8%,2.24µM*,1.12µM*,?,?
COc1ccc(CNC(=O)CCC(=O)Nc2cccnc2)cc1,?,-20.1%,2.2%,0.6%,-4.1%,20.6
Cc1cc(=O)[nH]c(N/N=C2/CCCC/C2=C\c2ccccc2)n1,?,8.0%,17.8µM*,6.31µM*,4.4%,18.3
CC(=O)c1ccccc1NC(=O)COc1ccc(N(C)S(=O)(=O)c2ccc(C)c(C)c2)cc1,6.1%,20.6µM*,.,.,0.3%,-1.9
Cc1cc(N2C(=O)C=CC2=O)c([N+](=O)[O-])cc1C,16.4µM*,18.4µM*,4.47µM*,7.08µM*,?,?
CCS(=O)(=O)N1CCCC(C(=O)NCCc2ccc(C)cc2)C1 (centres undefined),13µM*,-66.9%,4.7%,14.5%,0.5%,-1.6
Cc1nc(SCC(=O)Nc2ccc(F)cc2)c(C#N)c(C)c1CC(=O)c1ccc(Br)cc1,?,16.4µM*,?,9.1%,13.0%,12.7
CC(=O)OC[C@H]1O[C@@H](O/N=C(\C)CCC(=O)OC[C@@H]2O[C@H](C#Cc3ccccc3)C=C[C@@H]2Oc2ccc(C)cc2)[C@H](OC(C)=O)[C@@H](OC(C)=O)[C@H]1OC(C)=O,.,.,-6.3%[10 µM],-18.0%[10 µM],.,.
Cc1cc2ccccc2n1CCNC(=O)c1ccc(S(=O)(=O)N2CCOCC2)cc1,16.4µM*,3.66µM*,6.7%,3.5%,0.8%,-6.9
COc1ccc(/C=C2\SC(=S)N(CCCC(=O)Nc3ccccn3)C2=O)cc1OC,-2.7%,16.7%,5.01µM*,4.47µM*,?,-23.0
CC(C)(C)C(=O)CNS(=O)(=O)c1ccc(S(=O)(=O)NC2CC2)cc1,-37.1%,-1.4%,-6.4%,34.4%[1.91 µM],-1.9%,-16.0
CN(Cc1ccccc1)C(=O)c1ccc(NC(=O)Cc2cccc(NC(=O)C3CCN(C(=O)C4CCC4)CC3)c2)cc1,-29.3%,?,.,.,-5.8%,9.5
CCOc1cc(CNc2ncc(-c3ccc(OC)cc3)n2C)ccc1O,-8.7%,-2.2%,20.9%,-18.7%,-4.3%,-6.6
COc1ccc(/C=N/n2c(-c3cc(C)[nH]n3)n[nH]c2=S)cc1,-5.3%,6.2%,-14.7%,-36.3%,13.9%,16.3
CCC1=Nc2cc(C(=O)NCc3ccc(C)cc3)ccc2Sc2ccc(C)cc21,.,.,.,.,6.6%,.
CCNc1ncc2nc(-c3cc(F)cc(F)c3)c(=O)n(Cc3ccc(F)cc3)c2n1,.,.,-4.2%,8.6%,.,.
CC1(C)CC(=O)c2c(nc3ccccc3c2N)C1,-1.2%,12.8%,?,-9.2%,8.5%,-8.9
COC(=O)c1cc(C)nc(N)c1C#N,-1.1%,-1.7%,5.8%,-2.6%,?,-8.1
Cc1ccc(-c2nc3ncccc3o2)cc1NC(=O)c1ccc([N+](=O)[O-])o1,2.06µM*,2.31µM*,-25.4%,-34.7%,-12.2%,-90.9*
CCc1ccc(C2=NN(C(=O)OC)C(O)(C(F)(F)F)C2)cc1 (centres undefined),-10.3%,1.4%,?,11.2µM*,?,-20.7
CCOc1ccc(N2C(=O)CC(N(CCc3ccc(S(N)(=O)=O)cc3)C(C)=O)C2=O)cc1 (centres undefined),-90.5%,-7.8%,-14.6%,-0.4%,5.9%,17.9
Cc1cccc(NC(=S)NCCc2ccc3c(c2)OCCO3)c1C,-4.2%,4.2%,?,3.98µM*,0.8%,-5.1
O=[N+]([O-])c1ccc(NC(=S)NCc2ccncc2)cc1,-9.7%,5.9%,0.2%[10 µM],?,?,8.0
NC1=NCCN1CC(=O)O,.,.,1.3%,16.7%,.,.
SMILES,SW480 rereplic,MCF10A rerep,VP16 counter,RORgamma inh,Chronic BCR inh,Giardia kill
NS(=O)(=O)c1ccc(N2N=C(c3ccccc3)CC2c2cccc(Br)c2)cc1 (centres undefined),23.1µM*,5.17µM*,.,.,1.1%,?
CCOc1ccc(-c2c(C(=O)N/N=C/c3ccc(C)cc3)nnn2-c2nonc2N)cc1,0.8%,8.7%,-9.7%,-32.8%,11.3%,-12.7
CC(C)(C)c1cn(-c2ccc(F)cc2)c(=S)[nH]1,-0.5%,-3.3%,10µM*,8.91µM*,-12.8%,0.6
Cc1cc(=O)oc2cc(OCC(=O)N3c4ccccc4CC3C)ccc12 (centres undefined),1.64µM*,2.51µM*,-16.6%,?,2.7%,-1.7
CCOC(=O)/C(=C\c1cccc(O)c1)c1nc2sc(C)c(C)c2c(=O)[nH]1,?,2.31µM*,2.3%,39.1%,?,11.4
CCN(Cc1cc2cc(C)ccc2[nH]c1=O)C(=O)c1cccc([N+](=O)[O-])c1,-3.5%,-4.8%,-2.7%,30.9%,-1.7%,2.2
O=C(N/N=C/c1ccc[nH]1)c1ccccc1OCc1ccccc1Cl,9.4%,2.6%,?,10µM*,-1.6%,-0.6
COc1ccc(C(=O)OCC(=O)N(C)C2CCS(=O)(=O)C2)cc1Br (centres undefined),-16.0%,6.4%,.,.,-9.7%,20.9
C/C(=C\C(=O)c1ccccc1)NNc1nc2ccccc2s1,0.2%[9.22 µM],8.0%,?,7.94µM*,-3.4%,-2.0
COc1ccc(OC)c(S(=O)(=O)NCc2ccccn2)c1,-6.7%,9.0%,-1.8%,?,-0.4%,10.9
CC(C)(C)c1ccc(C(=O)Nc2ccc(C=C(C#N)C#N)cc2)cc1,?,?,5.62µM*,5.01µM*,?,-21.7
O=C(O)c1ccccc1/C=N/n1c(C2CCCCC2)n[nH]c1=S,-10.8%,-11.1%,-5.1%,-17.3%,1.9%,-20.4
CCOC(=O)c1c(NC(=S)Nc2ccc(Cl)cc2)sc2c1CCN(C)C2,?,?,-12.1%,1.6%,5.3%,7.5
Cc1ccc(S(=O)(=O)N(C)c2ccc3sc(C)nc3c2)cc1,?,9.2µM*,-10.7%,0.3%,-17.0%,-4.6
CCOc1ccc(-c2cc(C(=O)NN=C3CCN(C)CC3)[nH]n2)cc1,4.2%,-2.2%,?,?,?,-3.7
CC(=O)c1ccc(S(=O)(=O)N2CCn3cccc3C2c2ccccc2F)cc1 (centres undefined),.,.,.,.,-0.1%,.
Nc1cccc(-c2nc3ccc(N)cc3s2)c1,?,?,?,3.55µM*,?,?
COc1ccc(NC(=O)Nc2ccc3c(c2)C(=O)N([C@@H](C)CO)C[C@@H](C)[C@@H](CN(C)CC2CCCCC2)O3)cc1,2.4%[9.22 µM],?,.,.,0.8%,-0.1
O=C(NC1=NCCS1)c1ccccc1,-7.1%,4.3%,6.2%,-12.0%,3.5%,-1.1
CCCC[C@@H]1CNC(=S)N1CCc1cccc(F)c1,3.6%,0.8%,3.98µM*,1.41µM*,-9.2%,-10.2
COCCC(=O)N1CCC(Oc2ccc(C(=O)NC3CCCCC3)cc2)CC1,-13.8%,?,6.2%,0.1%,-0.2%,-13.0
